Data: PubChem BioAssay AID1345083 (National Center for Advancing Translational Sciences (NCATS), 2018)
The campaign covered roughly 94,000 compounds. About 6,200 (6.6%) were called active. Not shown: some 31% with an inconclusive outcome. The full list was thinned out, with actives kept by preference. A number with no mark means an inactive call. The call rests on the fitted dose curve; in most records, active means well fitted inhibition curve with a large enough effect; inconclusive means small, poorly fitted or top-dose-only effect; inactive means flat fitted curve, though single readings scatter.

Experiment: Cytotoxic Profiling in HEK 293 Cell Line of Diverse Libraries Using Quantitative High-Throughput Screening; further: nearly all actives have a fitted effect of over 60% in size
Conditions: HEK 293 viability, ATP luminescence (CellTiter-Glo), 48-72 h; series mostly up to 115 µM; activity change, negative = cytotoxicity: at the top concentration
Procedure, shortened: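 Viability of HEK 293 cells, plated at 250 cells/well, was judged by cellular ATP after compound treatment for 48 or 72 hr. Luminescence was imaged 10 min after CellTiter-Glo addition at room temperature.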
On the % scale 0 is the no-effect control and ±100 the full control effect; potency means the concentration at half of the fitted maximal effect.

Row | Compound | activity change, negative = cytotoxicity | Potency | outcome
1 | O=C1CN(C(=O)c2ccc(-n3cccn3)cc2)CC(OCc2ccccc2)CN1Cc1cccnc1 (configuration not stated) | 0.591% | – | –
2 | CNC(=O)[C@H]1C[C@H](Oc2cccnc2)CN1C(=O)NCCc1ccccc1 | -7.31% | – | –
3 | CC(=O)N1CCC(Oc2ccc(Cl)cc2C(=O)N2CCN(CC3CC3)CC2)CC1 | -0.051% | – | –
4 | CCc1nc2c(=O)n(CC(=O)NCc3cc(C)ccc3C)nc(C)c2s1 | -19.2% | – | –
5 | CCc1nc2c(c(-c3ccc(OC)cc3)n1)CCN(CC1CCCCC1)CC2 | -20.6% | – | –
6 | CNC(=O)[C@@H]1CN(C(=O)Cn2c(=O)oc3ccccc32)C[C@H]1c1nc(C)no1 | -8.64% | – | –
7 | CCOC(=O)C1(Cc2ccccc2F)CCCN(C(=O)CN2CCOC2=O)C1 (configuration not stated) | -14.2% | – | –
8 | COc1ccc(C(=O)N2CCc3nc(C4CC4)nc(-c4ccc(Cl)cc4)c3C2)cc1 | -23.7% | – | –
9 | COC(=O)N1CCC2(CC1)C(=NC1CCCC1)NC(=O)N2c1cc(F)cc(F)c1 | -4.97% | – | –
10 | Cn1nnc(-c2ccc(C(=O)N3CCC4(CCCO4)CC3)cc2)n1 | -4.78% | – | –
11 | O=C(Nc1ccc(F)cc1)C1CCCN(Cc2cccc(-c3ccc(F)cc3F)c2)C1 (configuration not stated) | – | 35.5 µM (active) | –
12 | O=S(=O)(c1ccccc1)N1CCC(F)(c2nc(Cc3ccccc3)no2)CC1 | – | 44.7 µM (active) | –
13 | COc1cc(C(=O)N2CCCN(S(C)(=O)=O)c3ccccc32)cc(OC)c1OC | -13.2% | – | –
14 | Cc1noc(C)c1S(=O)(=O)N[C@@H]1C[C@H](Cn2cc(C3CC3)nn2)[C@@H](O)[C@H]1O | -1.11% [at 172 µM] | – | –
15 | CC1(c2noc(C3CCOCC3)n2)CCN(Cc2c(F)cccc2Cl)CC1 | -21.5% | – | –
16 | CC1(C(=O)N2CCc3ccccc3C2)CCOCC1 | – | – | inactive [at 230 µM]
17 | CC(C)C(=O)N1CC(n2cc(COc3ccc(F)cc3)nn2)C1 | 3.3% | – | –
18 | COc1ccc(C2Cn3nnc(-c4noc(-c5ccc(OC)cc5C)n4)c3CO2)cc1 (configuration not stated) | -11.1% | – | –
19 | Cc1ccc(C)c(CNC(=O)c2ccc3c(c2)N(S(=O)(=O)c2ccccc2)CC3)c1 | -28.2% | – | –
20 | O=C1Nc2ccc(-c3ccccc3)cc2C(=O)N2C[C@H](O)C[C@@H]12 | -41.1% [at 172 µM] | – | –
21 | CC1=NOC2(CCN(Cc3ccncc3)CC2)C1 | – | – | inactive [at 172 µM]
22 | O=C(O)C[C@@H]1CCN(C(=O)c2ccc(C(F)(F)F)cc2)C[C@@H]1CCN1CCN(c2ccc(F)cc2)CC1 | 0.723% | – | –
23 | O=C(C1CCN(Cc2ccccc2-c2ccccc2F)CC1)N1CCC(c2ccccc2)CC1 | – | 25.1 µM (active) | –
24 | Cc1noc(-c2ccc(OC3CN(C(=O)C4CCOC4)C3)cc2)n1 (configuration not stated) | -28.8% | – | –
25 | Cn1ncc2c(C(=O)NCC#N)cc(-c3cccc(C(F)(F)F)c3)nc21 | -14.6% | – | –

Row | Compound | activity change, negative = cytotoxicity | Potency | outcome
26 | CC(Cn1cncn1)Nc1nc(-c2ccncc2)nc2c1cnn2C (configuration not stated) | 0.89% | – | –
27 | COCCN1CCOC[C@H]2CCN(C(=O)c3sc(C)nc3C)C[C@H]21 | 8.08% | – | –
28 | CNC(=O)c1cc(C2CC2)nc2onc(C3CCN(C(=O)Nc4ccccc4)C3)c12 (configuration not stated) | -12.7% | – | –
29 | O=C(C1C2C(=O)N(C3CCCCCC3)C[C@@]23C=C[C@@H]1O3)N1CCS(=O)(=O)CC1 (some centres not stated) | -13.7% | – | –
30 | CCN(CC)C(=O)C(NC(=O)c1ccc(OC)cc1)C1CCN(C(=O)c2ccc(F)cc2)CC1 (configuration not stated) | -3.47% | – | –
31 | O=C(c1ccc(F)cc1)N1CCN(C(=O)c2nc3cccnc3n(C3CCCC3)c2=O)CC1 | -11.6% | – | –
32 | COc1ccc2nc([C@H]3CCN(Cc4ccc(NC(C)=O)cc4)C3)[nH]c2c1 | -26.9% [at 172 µM] | – | –
33 | CC(=O)N1CCC(NC[C@H]2O[C@H](Cc3cc(-c4cccc(O)c4)on3)CC[C@@H]2O)CC1 | -11.3% [at 172 µM] | – | –
34 | O=C(c1ccc(-n2cnnc2)cc1)N1CCC2(CCCO2)CC1 | -27.5% | – | –
35 | Cc1nc(N2CCC(NCCNc3ccncc3C)CC2)c2ccsc2n1 | – | 35.5 µM (active) | –
36 | O=C(NC1CCCc2c1[nH]c1ccc(F)cc21)c1ccccn1 (configuration not stated) | -59% | – | –
37 | CCOc1ncccc1C(=O)N1CCN(Cc2ccccc2)CC(O)C1 (configuration not stated) | -16.2% | – | –
38 | COC[C@H]1NC(=O)CC[C@H]1C(=O)NCc1cccc(C(F)(F)F)c1 | 2.55% | – | –
39 | Cn1nnc(-c2ccc(C(=O)N[C@H]3C[C@@H]4OCC[C@H]34)cc2)n1 | -8.99% | – | –
40 | O=C1CC(c2nc(-c3ccc4nc[nH]c4c3)no2)CN1Cc1ccncc1 (configuration not stated) | 1.22% | – | –
41 | CN(Cc1cccnc1)C(=O)CCC[C@@H]1[C@H]2CCCN3CCC[C@@H](CN1C(=O)c1cccnc1)[C@@H]23 | -1.49% | – | –
42 | Cc1ccc(C2Cn3cnc(C(=O)N4CCC(C(=O)NCCC(C)C)CC4)c3CO2)cc1 (configuration not stated) | 10.4% | – | –
43 | O=C(N1CCCC1c1nc(CCOCC2CC2)no1)C1(c2ccccc2)CC1 (configuration not stated) | -12.4% | – | –
44 | O=C(c1ccccc1F)N1CCC2(CC1)N(c1ccccc1)C(=O)CS2(=O)=O | 1.12% | – | –
45 | COc1ccccc1NC(=O)N1CCC2(CCNC(=O)CC2)CC1 | -2.63% | – | –
46 | CCOc1ncccc1CNC(=O)c1cc(S(N)(=O)=O)ccc1F | – | 79.4 µM (active) | –
47 | Cc1ccc(-c2cccc(CN3CCCC3C(=O)NCC(F)(F)F)c2)cc1Cl (configuration not stated) | – | 31.6 µM (active) | –
48 | CC(C)N1CCC(OCCCNC(=O)C2Cn3cccc3C(=O)N2)CC1 (configuration not stated) | 2.23% | – | –
49 | O=C1Nc2ccc(-c3ccsc3)cc2C(=O)N2CC[C@H](NS(=O)(=O)c3cccs3)[C@@H]12 | -3.25% | – | –
50 | COc1ccccc1-c1[nH]nc2ncc(C(=O)N3CCN(Cc4ccccc4)CC3)nc12 | – | 100 µM (active) | –

Row | Compound | activity change, negative = cytotoxicity | Potency | outcome
51 | O=C(NC[C@H]1O[C@@H](CO)[C@@H](O)[C@H]1N1CCN(c2ccccc2)CC1)c1ccccc1Cl | -0.559% | – | –
52 | COc1ccccc1N1CCN(C(=O)C2CCCN(C(=O)c3ccccc3)CCC(=O)NCC2)CC1 (configuration not stated) | – | – | inactive
53 | Cc1nn(-c2ccccc2)c2c1C(C)N(C1CN(C(=O)Nc3ccccc3)C1)C2=O (configuration not stated) | -21.4% | – | –
54 | COc1cccc(CN2Cc3nc(Nc4cccc(F)c4)ccc3OCC2=O)c1 | – | 89.1 µM (active) | –
55 | COc1cccc(NC(=O)c2c(OC)cc(=O)n3c2CCCC3)c1 | -19.1% | – | –
56 | COCCNC(=O)c1ccc(CC2CCNCC2)cc1 | -45.9% | – | –
57 | CN1C(=O)c2cccn2CC1C(=O)NC1CCN(Cc2ccccc2)CC1 (configuration not stated) | -2.33% | – | –
58 | Cc1cccc(NC(=O)N2CC(Oc3ccc(-c4nc(C)no4)cc3)C2)c1 | -12.5% | – | –
59 | COc1cccc(-c2cc(C(=O)Nc3cccc(Cl)c3)c3cnn(C)c3n2)c1 | – | 39.8 µM (active) | –
60 | COc1ccc(C2Cn3nnc(C(=O)N4CCC(C(=O)NCc5ccc(C)cc5)CC4)c3CO2)cc1 (configuration not stated) | -5.15% | – | –
61 | CC(=O)NCCC(=O)N1Cc2ccccc2CC2(CCCCN2CC2CCNC2)C1 (configuration not stated) | -3.49% | – | –
62 | O=C(C1CCC1)N1CCC(Oc2cccnc2)C1 (configuration not stated) | 13.3% | – | –
63 | CS(=O)(=O)N1C[C@H]2CCN(C(=O)c3ccncc3F)C[C@H]21 | 2.85% | – | –
64 | O=C(COc1ccc(NC(=O)C2CC2)cn1)NCc1ccc(F)cc1F | 3.7% | – | –
65 | Cc1cc2nc3n(c(=O)c2n1CC(=O)Nc1cccc(C(F)(F)F)c1)CCCC3 | – | 28.2 µM (active) | –
66 | Cc1ccccc1CN1Cc2nc(NCc3ccncc3)ccc2OCC1=O | – | 89.1 µM (active) | –
67 | CN(C)CC(=O)N1CC[C@H]2COC(=O)N2c2ccccc2C1 | -3.61% [at 172 µM] | – | –
68 | Cn1cc(C#N)cc1-c1nc(COc2ccccc2)nn1CC(F)(F)F | -25% | – | –
69 | C=CCNC(=O)c1cn2c(n1)CN(C(=O)c1ccccc1F)CC2 | 2.59% | – | –
70 | NC1CCCCN(C(=O)c2ccc3n[nH]nc3c2)C1 (configuration not stated) | -10.8% | – | –
71 | COc1ccccc1Nc1ccnc(N2CCC(C(=O)NCc3ccc(C(F)(F)F)cc3)CC2)n1 | – | 31.6 µM (active) | –
72 | CNC(=O)N1CCC2(CC1)CC(Cc1cccc(F)c1)CCO2 (configuration not stated) | – | inactive | –
73 | COc1ccccc1C(=O)N1CCN(c2cc(C(F)(F)F)ncn2)CC1 | -26.2% | – | –
74 | O=C(NC1CCc2nnc(C3CC3)n2CC1)c1ccco1 (configuration not stated) | – | – | inactive
75 | COc1cccc(NC(=O)c2cnc3n[nH]c(-c4ccc(OC)cc4C)c3n2)c1 | – | 100 µM (active) | –

Row | Compound | activity change, negative = cytotoxicity | Potency | outcome
76 | O=C(C1CCC1)N1CCC(Cc2nc(-c3cccnc3)n[nH]2)C1 (configuration not stated) | 6.91% | – | –
77 | COc1ccc(Nc2ccnc(N3CCC(C(=O)N4CCN(C(C)=O)CC4)CC3)n2)cc1 | 4.42% | – | –
78 | CC(C)(C)c1nc(C(=O)N2CCOCC2)n2ccccc12 | -9.1% [at 172 µM] | – | –
79 | CNC(=O)c1cc(C)nc2onc(C3CCN(C(=O)c4ccc(C)cc4)CC3)c12 | -0.605% | – | –
80 | COc1ccc(-c2nnc3n2CCN([S+](C)(=O)[O-])C3)cc1 | -14.1% [at 172 µM] | – | –
81 | O=C([C@@H]1C[C@H](Oc2cccnc2)CN1C(=O)Cc1cccc(F)c1)N1CCCC1 | 1.61% | – | –
82 | CN(Cc1cccnc1)C1CN(C(=O)c2ccnn2C)C1 | -5.32% | – | –
83 | COCc1cc(=O)n(CC(=O)Nc2ccc(C)cc2)c(N2CCOCC2)n1 | 7.31% | – | –
84 | O=C(NCc1c[nH]c2ncccc12)c1ccccc1F | -18.3% [at 172 µM] | – | –
85 | O=C(CC1CCCC1)N1CCOc2ccc(CN3CCCCC3)cc2C1 | -22.3% | – | –
86 | O=C1CCN(Cc2ccc3c(c2)CCO3)CCOCCN1 | 4.17% | – | –
87 | Cc1cc(C)n(CC(=O)N2CCCC3(C2)Nc2cccnc2NC3=NC2CCCC2)n1 (configuration not stated) | -12.2% | – | –
88 | O=C(NCCCc1ccccc1)C1CCCN1c1nccc(Nc2ccccc2F)n1 (configuration not stated) | – | 44.7 µM (active) | –
89 | O=C(c1cccc(Cl)c1)N1CCC(C(=O)N2CCCC(c3nc4ccncc4[nH]3)C2)CC1 (configuration not stated) | 1.44% | – | –
90 | COc1ccc(C(=O)N2CCCC(n3cc(-c4nc(C5CC5)no4)nn3)C2)cc1 (configuration not stated) | -16.6% | – | –
91 | O=C(CCn1ccn2nc3c(c2c1=O)CCCC3)Nc1ccc(Cl)c(C(F)(F)F)c1 | – | 44.7 µM (active) | –
92 | COC(=O)CCNC(=O)C1c2ccccc2C(=O)N(CC(C)C)C12CCCC2 (configuration not stated) | -8.33% | – | –
93 | COCC1CN(C2CCC2)CC12CCN(C(=O)CCc1ccccc1)CC2 (configuration not stated) | – | 31.6 µM (active) | –
94 | CCNC(=O)c1noc(-c2ccc[nH]c2=O)n1 | 10.7% | – | –
95 | Cc1occc1C(=O)N[C@@H]1CN(Cc2cccnc2)C[C@H]1CN(C)C | -0.747% | – | –
96 | Cc1ccc(CCN2CCCCC23Cc2ccccc2CN(C(=O)CCCC(=O)O)C3)cc1 (configuration not stated) | 3.09% | – | –
97 | O=C(NC[C@H]1Cn2c(-c3ccc(F)cc3)cnc2CO1)C1CC1 | -2.09% [at 172 µM] | – | –
